From the supplement of paper PMC7556523
Values without a mark were called inactive.

Each molecule was assayed on Sporothrix brasiliensis CBS 133006 (assay: growth inhibition relative to untreated control; higher = more growth inhibition (more antifungal activity), active = 80 or more; extreme values may be limits of the assay). Conditions: 1 µM; 48 h.
Outline: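 Before testing, the reference isolates were kept in brain heart infusion broth with 2% glucose at 36°C for 7 days to give yeast-form cells. These cells, at 1 x 10^5 CFU/ml, received library compounds at a final 1 μM and were held 48 h at 35°C in 5% CO2. Growth was checked by eye under an inverted light microscope and quantified spectrophotometrically in quadruplicate, and the value is percent growth inhibition versus untreated cells.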

Row | Compound | growth inhibition
1 | CC(=O)N(CCN(C(=O)c1ccc(F)cc1)c1ccccc1)c1ccccc1 | 13%
2 | Clc1ccc(CN2CCN(C3=NCCN3)CC2)cc1Cl | 18.8%
3 | O=C(COc1cccc(F)c1)Nc1nc(-c2ccccn2)cs1 | 22.5%
4 | O=C(Nc1nnc(-c2ccc(Cl)cc2)o1)c1cccc(C(F)(F)F)c1 | 100% (active)
5 | Cc1ccc(S(=O)(=O)n2cc(-c3ccnc(N)c3)c3cc(Br)cnc32)cc1 | 0%
6 | Cc1nc(-c2ccccn2)nc(NCCc2ccc(S(C)(=O)=O)cc2)c1Cl | 13%
7 | N#Cc1ccc(-c2ccc(OCC(N)=O)cc2)cc1 | 19.2%
8 | CO[C@@H](C(=O)N1Cc2[nH]nc(NC(=O)c3ccc(N4CCN(C)CC4)cc3)c2C1)c1ccccc1 | 16.2%
9 | O=C([C@@H](c1ccc(Cl)cc1)c1cccnc1)N1CCN(c2ccc(C(F)(F)F)cc2)CC1 | 25.2%
10 | CO[C@H]1/C=C\O[C@@]2(C)Oc3c(C)c(O)c4c(O)c(/c(=C/NN5CCN(C)CC5)c(O)c4c3C2=O)=N\C(=O)/C(C)=C\C=C/[C@H](C)[C@H](O)[C@@H](C)[C@@H](O)[C@@H](C)[C@H](OC(C)=O)[C@@H]1C | 3%
11 | Cc1cc(Nc2ccc(C(F)(F)F)cc2)n2ccnc2n1 | 12.2%
12 | CC(C)(C)OC(=O)N1CCN(c2cc(-c3ccc(Oc4ccccc4)cc3)n[nH]2)CC1 | 10.5%
13 | O=C(NCCN1CCCC1)c1cc(NCCCCN2CCC(F)(F)CC2)nc2ccc(Cl)cc12 | 2.75%
14 | CCc1nc2ccc(C(=O)NCc3ccc4c(c3)OCO4)cn2c1N(C)Cc1cccs1 | 7%
15 | COCC(C)NC(=O)CSc1ncnc2sc(-c3ccccc3)cc12 (stereo not drawn) | 17.8%
16 | CCN(CC)CCCCCCNc1cc(OC)cc2c(C)ccnc12 | 7%
17 | N=C(N)Nc1ccc(-c2ccc(-c3ccc(N=C(N)N)c(Cl)c3)o2)cc1Cl | 1.75%
18 | O=C(NC1CC1)c1ccc(N2CCOc3ccc(Cl)cc32)s1 | 7%
19 | Cc1cccc(NC(=O)c2cc(S(=O)(=O)N(C)c3ccc(F)cc3)ccc2Cl)n1 | 4.25%

Row | Compound | growth inhibition
20 | CC(C)(C)n1nc(Cc2cccc3ccccc23)c2c(N)ncnc21 | 11%
21 | OC[C@H]1O[C@@H](n2c3ccc(Cl)cc3c3c(-c4cc5ccccc5o4)ncnc32)C(O)[C@H]1O (stereo partly drawn) | 10.8%
22 | CN1CCN(S(=O)(=O)c2ccc(-c3ccc4c(Nc5ncc(Cl)cn5)ccnc4c3)cc2)CC1 | 13%
23 | CCn1cnc2c(Nc3cc(F)cc(F)c3)nc(C#N)nc21 | 13%
24 | O=S(=O)(c1ccc(Cl)cc1)N1CCN(C(=S)NCc2ccco2)CC1 | 0%
25 | O=C(Nc1ccc(F)c(-c2nc3cc(-c4ccccc4)cnc3[nH]2)c1)N1CCCC1 | 12.5%
26 | CC(C)(C)c1cc(C(=O)Nc2cccnc2)cc(C(=O)Nc2cccnc2)c1 | 6%
27 | CC1CCCCN1C(=O)NCCc1coc(-c2ccc(F)cc2)n1 (stereo not drawn) | 11%
28 | COc1ccc(-c2cnc3ccc(N4CCCC4)nn23)cc1OC | 21%
29 | CS(=O)(=O)c1ccccc1C(=O)N(Cc1ccccc1)c1ccccc1 | 13.2%
30 | CC(=O)N1CCc2cc3nc(C)cc(C)c3cc21 | 4%
31 | Clc1ccc(-n2cc(COc3ccnc4ccccc34)nn2)cc1 | 13.5%
32 | CC1CC1C(=O)NC1CCN(CC2(c3ccccc3)CCCCC2)CC1 (stereo not drawn) | 12.8%
33 | C[C@H](C(N)=O)N1CCCC[C@H]1c1ccc(OCc2cccc(F)c2)cc1 | 6.5%
34 | CCc1ccc(C(NCc2nc(N)nc(N(C)C)n2)C(C)C)cc1 (stereo not drawn) | 0%
35 | N=C(N)c1ccc(-c2cc(-c3ccccc3)on2)cc1 | 7%
36 | O=C(Nc1ccc2c(c1)B(O)OC2)c1ccccc1C(F)(F)F | 13.5%
37 | O=C(Nc1nnc(-c2ccc(Cl)s2)o1)c1ccc(Cl)s1 | 27.8%
38 | CC(C)C(C(=O)Nc1ccc(S(=O)(=O)N(C)C)cc1)c1ccc(Cl)cc1 (stereo not drawn) | 17.5%
